Results from PubChem BioAssay (NCATS).
Inconclusive results are not listed. Active and inactive are the calls of the source. Calls come from the whole dose curve; as a rule, active = well fitted inhibition curve with a large enough effect; inconclusive = small, poorly fitted or top-dose-only effect, or effect the other way; inactive = flat fitted curve, though single readings scatter.

The compounds below were run against ATP-dependent 6-phosphofructokinase (Trypanosoma brucei brucei) (UniProt O15648) (assay: qHTS Assay to Find Inhibitors of T. brucei phosphofructokinase: hit validation (AID 492961;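 note: luminescence reports ADP formed as PFK phosphorylates fructose-6-phosphate with ATP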)). Settings: T. brucei PFK, ADP-Glo luminescence; series mostly up to 51.4 µM; activity change, negative = inhibition: at the top concentration.
Sequence of ATP-dependent 6-phosphofructokinase (Trypanosoma brucei brucei) (O15648 whole entry, looked up): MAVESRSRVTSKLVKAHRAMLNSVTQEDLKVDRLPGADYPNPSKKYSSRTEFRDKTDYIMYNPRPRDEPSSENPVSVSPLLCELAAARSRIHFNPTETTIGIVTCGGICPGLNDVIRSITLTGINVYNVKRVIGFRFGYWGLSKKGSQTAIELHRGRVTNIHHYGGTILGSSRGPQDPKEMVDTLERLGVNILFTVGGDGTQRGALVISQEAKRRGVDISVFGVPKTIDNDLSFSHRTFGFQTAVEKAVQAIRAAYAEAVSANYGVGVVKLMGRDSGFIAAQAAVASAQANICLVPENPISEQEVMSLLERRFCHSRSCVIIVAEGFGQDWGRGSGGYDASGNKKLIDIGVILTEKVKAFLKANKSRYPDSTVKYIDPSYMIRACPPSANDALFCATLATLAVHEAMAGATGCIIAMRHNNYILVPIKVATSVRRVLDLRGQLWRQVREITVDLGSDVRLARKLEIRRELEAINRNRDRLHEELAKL
How it was run: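 Percent activity derived from corrected luminescence, normalized between 0x and 1x enzyme controls, then fitted to concentration-response curves. Conditions: 1.25 nM PFK, 0.1 mM ATP, 0.5 mM F6P, 45 min RT.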
% is set by controls: 0 for no effect and ±100 for the full control effect.

SMILES | activity change, negative = inhibition
Nc1ccc(S(=O)(=O)NCc2ccccc2)cc1 | -4.84% (inactive)
OC1C(O)C(O)C(O)C(O)C1O (configuration not stated) | -0.435% (inactive)
O=C(O)c1ccc(S(=O)(=O)N(Cl)Cl)cc1 | 6.38% (inactive)
CC(=O)Nc1ccc(OC(=O)c2ccccc2OC(C)=O)cc1 | -4.2% (inactive)
Cc1cc(-c2ccccc2)nnc1NCCN1CCOCC1 | -7.33% (inactive)
CCC(CC)(CC(=O)Nc1cccc(/C=C/c2nc(C3CCC3)cs2)c1)C(=O)O | 0.279% (inactive)
Cc1cc(C)cc(OCC2CNC(=O)O2)c1 (configuration not stated) | 9.48% (inactive)
CCCN(CCc1cccs1)[C@H]1CCc2c(O)cccc2C1 | 1.04% (inactive)
OCc1ccccn1 | 11.4% (inactive)
C[N+]1(CC2COC(c3ccccc3)(C3CCCCC3)O2)CCCCC1 (configuration not stated) | 1.5% (inactive)
O=C(NC1CCN(CCc2c[nH]c3ccccc23)CC1)c1ccccc1 | -7.05% (inactive)
CCC1Nc2cc(Cl)c(S(N)(=O)=O)cc2S(=O)(=O)N1 (configuration not stated) | -8.55% (inactive)
CCCCc1cc2ccccc2c(OCCN(C)C)n1 | 13.1% [at 24.3 µM] (inactive)
FC(F)(F)C(F)(F)C(F)(F)C(F)(F)C(F)(F)C(F)(F)C(F)(F)C(F)(F)Br | 0.148% (inactive)
CC(=O)Nc1ncc([N+](=O)[O-])s1 | -4.86% (inactive)
CC(=O)OCC(=O)[C@H]1CC[C@H]2[C@@H]3CCC4=CC(=O)CC[C@]4(C)[C@H]3CC[C@]12C | 0.512% (inactive)
CC(C)(Cc1c[nH]c2ccccc12)NCC(O)COc1ccccc1C#N (configuration not stated) | -1.64% (inactive)
Cc1cc(NS(=O)(=O)c2ccc(N)cc2)nc(C)n1 | 6.17% (inactive)
C=CCN1CCc2nc(N)sc2CC1 | -13.7% (inactive)

SMILES | activity change, negative = inhibition
C#C[C@]1(OC(C)=O)CC[C@H]2[C@@H]3CCC4=C/C(=N/O)CC[C@@H]4[C@H]3CC[C@@]21CC | -1.86% (inactive)
O=C1C(O)=C(O)C(=O)C(O)=C1O | -11% (inactive)
O=C1C(=O)c2ccccc2C(O)=C1C1CCC(c2ccc(Cl)cc2)CC1 (configuration not stated) | 5.75% [at 24.3 µM] (inactive)
N/C(=N\N=C\c1ccc(Cl)cc1)N/N=C/c1ccc(Cl)cc1 | -0.284% (inactive)
CCN(CC)CCOc1ccccc1C(=O)CCc1ccccc1 | -3.17% (inactive)
CC(=O)NCCCCCC(=O)O | -5.68% (inactive)
Cc1cccc(C)c1NC(=O)c1ccccc1C(=O)O | -8.38% (inactive)
NC(N)=NN=C(/C=C/c1ccc([N+](=O)[O-])o1)/C=C/c1ccc([N+](=O)[O-])o1 | -13.2% (inactive)
C/C=C/c1ccc(O)c(OC)c1 | -2.1% (inactive)
O[C@@H](c1cc(C(F)(F)F)nc2c(C(F)(F)F)cccc12)[C@H]1CCCCN1 | 3.87% (inactive)
Cc1ccc(O)c([C@H](CCN(C(C)C)C(C)C)c2ccccc2)c1 | 3.11% (inactive)
OCCOCCN1CCN(C2=Nc3ccccc3Sc3ccccc32)CC1 | 2.94% (inactive)
CC(=O)Oc1ccc(C)cc1 | -1.49% (inactive)
CCOCCn1c(N2CCCN(C)CC2)nc2ccccc21 | 7.26% (inactive)
Oc1c(Cl)cc(Cl)c(Cl)c1Cc1c(O)c(Cl)cc(Cl)c1Cl | -0.142% (inactive)
Cc1ccc2c(Br)cc(Br)c(O)c2n1 | 0% (inactive)
CC1=C(C(=O)O)N2C(=O)[C@@H](NC(=O)[C@H](N)c3ccccc3)[C@H]2SC1 | 6.77% (inactive)
CN(C)CCC[C@@]1(c2ccc(F)cc2)OCc2cc(C#N)ccc21 | -0.96% (inactive)
